Compounds with a hit are over-represented: about 5.1% of the library has one in this group of screens.
TMEM16A act: mouse TMEM16A channel activation, primary screen | Q8BHY3 | HEK293 TMEM16A/YFP-H148Q/I152L, iodide quench fluorescence; stronger effect = lower value | B-score at 10 µM | 340,000 tested, 0.3% active | AID 623877;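 active = fluorescence-ratio B-score plate-corrected deviation score at least 3 library SD below zero, with starting fluorescence score within 5 deviations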;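 also: channel opened by trigger with iodide after compound preincubation; score built on the fluorescence ratio of max minus min over baseline; more negative score means more quench and so TMEM16A activation or potentiation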
MPTP inh: permeability transition pore inhibition. inhibition, % at 10 µM. 360,000 tested, 1.4% active. isolated mouse mitochondria, Ca2+ swelling absorbance, 30 min;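 active = inhibition of 50% or more, scaled per plate between neutral and stimulator controls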;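 also: 0% = DMSO wells given calcium and 100% = 1 mM EGTA wells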
CRFBP-R2 agonist: agonists of human CRF-binding protein/CRF-R2 receptor complex; HEK293 CRF-R2/CRF-BP, calcium dye fluorescence (FLIPR); percent of saturating CRF peptide response; activation, % at 13.2 µM; 350,000 tested, 0.46% active; AID 588473;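 active = activation of at least 50%, plus an integration ratio under a set limit after plate pattern correction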;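 also: plate controls were neutral control wells without compound for no effect and CRF at EC100 for full effect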
TMEM16A inh: mouse TMEM16A channel inhibition, primary screen | AID 588511 | 310,000 tested, 1.2% active | normalized B-score (activity score, 25-100; higher = stronger inhibition) at 10 µM | HEK293 TMEM16A/YFP iodide influx fluorescence, ionomycin | Q8BHY3;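 active = ratio plate-corrected score three or more library SD toward inhibition, starting fluorescence score within five deviations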;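 also: score derived from kinetic fluorescence span divided by baseline fluorescence per well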
CRFBP-R2 block: CRF-BP/CRF-R2 complex antagonism | HEK293 CRF-R2/CRF-BP, CRF-induced calcium fluorescence | inhibition, % at 11.8 µM | 350,000 tested, 0.59% active | AID 588475;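 active = inhibition of the ligand-induced calcium signal above about 50% at the single tested concentration, limit read from the data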
GRIN3A LBD mod: modulators (binders) of human NR3A ligand-binding domain; NR3A LBD differential scanning fluorimetry, Tm shift; 0% = protein alone, 100% = glycine-bound protein; Tm shift relative to glycine control, % at 25 µM; 340,000 tested, 2.5% active; AID 1259313;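 active = melting temperature shift of at least 10% of the positive control shift, at one fixed dose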
TMEM16A reconf: TMEM16A (mouse) chloride channel inhibition, re-confirmation | 2,300 tested, 39% active | shares compounds with TMEM16A inh | inhibition, % at 10 µM | HEK293 TMEM16A/YFP-H148Q, iodide quench fluorescence; ionomycin added to raise cell calcium;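 active = mean duplicate percent inhibition, scaled so buffer wells are 0 and the reference blocker 100, over three buffer SD above buffer mean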
HEK293 Ca mobil: calcium mobilization counter-screen hit for TMEM16A inhibitor series. calcium response (% of ionomycin), % at 10 µM. AID 652231. TMEM16A/YFP HEK293, Fluo4 calcium mobilization. shares compounds with TMEM16A inh. 2,300 tested, 2% active;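 active = duplicate-averaged calcium signal over 20% of the ionomycin maximum, relative to buffer baseline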;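 also: each well's signal is peak minus trough fluorescence divided by its pre-addition baseline; 0% = buffer wells and 100% = ionomycin wells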
Parental YFP cnt: counter-screen for TMEM16A inhibitors: effect in parental YFP-HEK293 cells; shares compounds with TMEM16A inh; iodide YFP quench, ionomycin; YFP ratio F(max-min)/F0 at 10 µM; 2,300 tested, under 10 active;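 active = yellow fluorescent protein signal ratio exceeding the buffer control mean by over 5 SD of those controls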;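 also: ratio is mean of duplicate wells from kinetic YFP trace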
ClC-1 inh: selectivity of TMEM16A inhibitors: inhibition of rat ClC-1 chloride channel; shares compounds with TMEM16A inh; CHO ClC-1-YFP, iodide influx fluorescence quench; iodide control reads 0, buffer control 100; ratio percent, % at 10 µM; 2,300 tested, under 10 active;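 active = duplicate-mean ratio percent above the mean of iodide-only control wells, which defines zero, plus 5 of their SD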;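 also: higher percent means stronger block of ClC-1 iodide influx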
Target sequence (P35524 whole entry, looked up): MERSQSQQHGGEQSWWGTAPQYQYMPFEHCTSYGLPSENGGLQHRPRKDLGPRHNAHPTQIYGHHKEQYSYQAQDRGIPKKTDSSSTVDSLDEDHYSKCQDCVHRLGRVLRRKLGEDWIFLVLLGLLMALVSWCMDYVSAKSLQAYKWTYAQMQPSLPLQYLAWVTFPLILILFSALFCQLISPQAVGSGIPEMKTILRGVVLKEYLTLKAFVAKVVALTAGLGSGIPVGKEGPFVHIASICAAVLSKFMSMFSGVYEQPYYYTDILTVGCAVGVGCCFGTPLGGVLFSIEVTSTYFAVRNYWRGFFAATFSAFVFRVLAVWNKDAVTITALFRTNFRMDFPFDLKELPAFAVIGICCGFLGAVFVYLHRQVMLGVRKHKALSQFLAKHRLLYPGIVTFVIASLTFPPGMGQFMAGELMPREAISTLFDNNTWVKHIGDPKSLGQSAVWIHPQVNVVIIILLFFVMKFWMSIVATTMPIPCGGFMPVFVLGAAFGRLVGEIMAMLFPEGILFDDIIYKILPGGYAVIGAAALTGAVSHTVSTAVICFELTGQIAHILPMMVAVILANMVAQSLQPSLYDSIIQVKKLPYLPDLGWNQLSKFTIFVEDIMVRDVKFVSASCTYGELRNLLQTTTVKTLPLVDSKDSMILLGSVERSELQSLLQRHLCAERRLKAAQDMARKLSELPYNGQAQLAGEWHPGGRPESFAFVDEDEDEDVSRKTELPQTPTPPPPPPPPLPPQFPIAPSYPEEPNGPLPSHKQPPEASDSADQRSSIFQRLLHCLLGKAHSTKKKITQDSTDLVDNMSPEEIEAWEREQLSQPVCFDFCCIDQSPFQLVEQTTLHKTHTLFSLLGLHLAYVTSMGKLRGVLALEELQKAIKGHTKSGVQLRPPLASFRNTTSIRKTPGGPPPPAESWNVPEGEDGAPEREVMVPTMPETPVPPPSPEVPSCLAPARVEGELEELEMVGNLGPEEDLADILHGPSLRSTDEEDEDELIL
MPTP counter: Rhodamine 123 counter-screen of mitochondrial pore hits | shares compounds with MPTP inh | isolated mitochondria, membrane potential, Rhodamine 123 fluorescence | inhibition, % at 10 µM | 5,000 tested, 78% active; in the data active = inhibition above about 22%;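 also: 0% = DMSO vehicle and 100% = positive control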
The depositor's hits bear a star; ! = not active in a repeat.

N#CC1=C(N)NC(SCC(=O)c2ccc(Br)cc2)=C(C#N)C12CCCCC2 was read as TMEM16A act inactive, MPTP inh 90*, CRFBP-R2 agonist -2, TMEM16A inh 100*, CRFBP-R2 block -26, GRIN3A LBD mod 17*, TMEM16A reconf 53%*, HEK293 Ca mobil inactive, Parental YFP cnt -0.81, ClC-1 inh -23 and MPTP counter 80*.
Cc1ccc(C(=O)C=Cc2ccc3c(c2)OCO3)c(C)c1 was read as MPTP inh 1, CRFBP-R2 agonist -1 and CRFBP-R2 block 20.
`COc1ccccc1-c1noc(-c2ccccc2C(=O)Nc2cccnc2)n1` gave TMEM16A act inactive, MPTP inh -1, CRFBP-R2 agonist -4, TMEM16A inh inactive, CRFBP-R2 block 8 and GRIN3A LBD mod 1.
Cn1c(=O)c(=O)n(C)c2cc(S(=O)(=O)N3CCC(Cc4ccccc4)CC3)ccc21 was read as TMEM16A act inactive, MPTP inh 4, CRFBP-R2 agonist 0, TMEM16A inh inactive, CRFBP-R2 block 18 and GRIN3A LBD mod -4.
Screening COc1ccc(S(=O)(=O)N2CCN(c3ccc(C)cc3C)CC2)cc1OC returned TMEM16A act inactive, MPTP inh 57*, CRFBP-R2 agonist -1, TMEM16A inh 25*, CRFBP-R2 block 21, GRIN3A LBD mod 0, TMEM16A reconf 26%*, HEK293 Ca mobil inactive, Parental YFP cnt -0.95, ClC-1 inh -18 and MPTP counter 82*.
`COc1ccc(S(=O)(=O)N2CCC(Nc3ccccc3Cl)CC2)cc1` gave TMEM16A act inactive, MPTP inh 1, CRFBP-R2 agonist 2, TMEM16A inh inactive, CRFBP-R2 block 15 and GRIN3A LBD mod 1.
`C1CCC(C(CC2CCCCN2)C2CCCCC2)CC1` (configuration not stated) gave TMEM16A act inactive, MPTP inh 82*, CRFBP-R2 agonist 0, TMEM16A inh 25*!, CRFBP-R2 block -51, GRIN3A LBD mod -2, TMEM16A reconf inactive, HEK293 Ca mobil inactive, Parental YFP cnt -1.1, ClC-1 inh -10 and MPTP counter -10.
`COc1ccc(N2Nc3n[nH]c(N)c3N2)cc1` gave TMEM16A act inactive, MPTP inh 0, CRFBP-R2 agonist 0, TMEM16A inh inactive, CRFBP-R2 block 19, GRIN3A LBD mod -20, TMEM16A reconf inactive, HEK293 Ca mobil inactive, Parental YFP cnt -1.1 and ClC-1 inh -4.
For O=C(NCC(F)(F)F)c1ccc(S(=O)(=O)Nc2ccccc2N2CCCC2)cc1 the results were TMEM16A act inactive, MPTP inh -2, CRFBP-R2 agonist 8, CRFBP-R2 block 0 and GRIN3A LBD mod -4.
CSc1ncccc1C(=O)OCC(=O)NCCCc1ccccc1 was read as TMEM16A act inactive, MPTP inh 0, CRFBP-R2 agonist -5, CRFBP-R2 block 11 and GRIN3A LBD mod 0.
CC1=NN(C(=O)c2ccc(Br)cc2)C(O)(C(F)(F)OC(F)(F)F)C1 (configuration not stated) was read as TMEM16A act inactive, MPTP inh 68*, CRFBP-R2 agonist 0, TMEM16A inh 100*, CRFBP-R2 block 50*, GRIN3A LBD mod -3, TMEM16A reconf 29%*, HEK293 Ca mobil inactive, Parental YFP cnt -0.97, ClC-1 inh -21 and MPTP counter 78*.
COC(=O)c1cc(OC)c(OC)cc1NC(=S)Nc1cc(Cl)ccc1OC was read as TMEM16A act inactive, MPTP inh 24, CRFBP-R2 agonist 0, TMEM16A inh inactive, CRFBP-R2 block -9 and GRIN3A LBD mod -3.
Screening O=C(CCCOc1ccc(Cl)cc1Cl)N/N=C/c1ccccc1 returned TMEM16A act inactive, MPTP inh 3, CRFBP-R2 agonist 1, TMEM16A inh inactive, CRFBP-R2 block -45 and GRIN3A LBD mod 2.
For Cc1ccc(NC(=O)Nc2nnc(-c3ccncc3)s2)cc1C the results were TMEM16A act inactive, MPTP inh 87*, CRFBP-R2 agonist 7, TMEM16A inh 25*, CRFBP-R2 block -16, GRIN3A LBD mod 9, TMEM16A reconf inactive, HEK293 Ca mobil inactive, Parental YFP cnt -0.97, ClC-1 inh -4 and MPTP counter 79*.
CC(C)c1c(C(=O)N/N=C/c2ccc(Cl)cc2Cl)nnn1-c1nonc1N was read as TMEM16A act inactive, MPTP inh 4, CRFBP-R2 agonist 1, TMEM16A inh inactive, CRFBP-R2 block -6 and GRIN3A LBD mod 7.
Screening Cn1nc(CC(=O)NC2CCCCCCCCCCC2)c2ccccc2c1=O returned TMEM16A act inactive, MPTP inh 2, CRFBP-R2 agonist 0, TMEM16A inh inactive, CRFBP-R2 block -6 and GRIN3A LBD mod -9.
`CCC(=NC(C)c1ccccc1)c1c(O)n(C)c(=O)n(C)c1=O` (configuration not stated) gave TMEM16A act inactive, MPTP inh 67*, CRFBP-R2 agonist -4, TMEM16A inh 100*, CRFBP-R2 block -1, GRIN3A LBD mod 1, TMEM16A reconf 22%*, HEK293 Ca mobil inactive, Parental YFP cnt -0.93, ClC-1 inh -24 and MPTP counter 33*.
N#Cc1c(C(F)(F)F)cc(-c2ccc(Cl)cc2)[nH]c1=O was read as TMEM16A act inactive, MPTP inh 93*, CRFBP-R2 agonist -1, TMEM16A inh 100*, CRFBP-R2 block 63*, GRIN3A LBD mod -8, TMEM16A reconf 28%*, HEK293 Ca mobil inactive, Parental YFP cnt -0.84, ClC-1 inh -20 and MPTP counter 82*.
`CC1CCCN(CCCNC(=O)C2CC(=O)N(CCc3ccccc3)C2)C1` (configuration not stated) gave TMEM16A act inactive, MPTP inh -2, CRFBP-R2 agonist 1, TMEM16A inh inactive, CRFBP-R2 block -2 and GRIN3A LBD mod -2.

High-throughput results (PubChem BioAssay)
